Measured values from the supplement of paper PMC12645437, “Orthogonal IMiD-Degron Pairs Induce Selective Protein Degradation in Cells” (ACS Chemical Biology, 2025).
In all, about 8,300 sequences were measured (“log2 fold change of degron read counts, EGFP-low vs EGFP+ sorted cells (limma voom), compound-induced degradation”: median about -1.1, highest 2% from about 3.2 on). What follows is part of a selection rich in the highest values, with near analogues and random picks from the rest.

Molecular target: T1, CRBN, Q96SW2
T1 chain: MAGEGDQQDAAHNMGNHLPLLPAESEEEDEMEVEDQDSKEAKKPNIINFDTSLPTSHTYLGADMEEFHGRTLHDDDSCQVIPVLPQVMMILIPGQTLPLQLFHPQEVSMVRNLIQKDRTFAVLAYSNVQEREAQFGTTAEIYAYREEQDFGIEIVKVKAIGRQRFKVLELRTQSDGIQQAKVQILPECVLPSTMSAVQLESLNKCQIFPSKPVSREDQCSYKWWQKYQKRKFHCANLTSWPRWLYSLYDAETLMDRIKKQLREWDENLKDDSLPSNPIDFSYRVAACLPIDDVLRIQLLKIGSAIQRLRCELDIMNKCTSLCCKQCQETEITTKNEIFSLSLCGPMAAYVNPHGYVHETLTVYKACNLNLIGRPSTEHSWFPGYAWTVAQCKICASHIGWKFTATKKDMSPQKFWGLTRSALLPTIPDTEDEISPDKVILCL
Test: log2 fold change of degron read counts, EGFP-low vs EGFP+ sorted cells (limma voom), compound-induced degradation; higher = more compound-induced degradation of the degron-EGFP fusion; degrons are variants of IKZF1/3 zinc finger 2; compound dose not given here
Settings: Jurkat, 18 h

[1] = compound: compound 19 (5-tert-butyl-thalidomide)
[2] = compound: compound 22 (5-morpholino-thalidomide)
[3] = compound: compound 33 (diphenyl IMiD analogue)
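Further: pooled lentiviral library of zinc finger degron-EGFP fusions in mCherry-positive Jurkat cells, FACS-sorted after compound exposure, with degron abundance counted by next-generation sequencing.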

Row | Sequence | log2 fold change of degron read counts [1] | log2 fold change of degron read counts [2] | log2 fold change of degron read counts [3] | log2 fold change of degron read counts (compound: thalidomide)
1 | FKCPICGHRFTQKGNLLRHIKL [46F_47K_49P_50I_52G_53H_54R_55F_67L_, Q9UKT9] | -2.63 | -2.88 | -3.36 | -2.52
2 | FQCDICGAFFTQKGNLLRHIKL [46F_47Q_49D_50I_52G_53A_54F_55F_67L_, Q9UKT9] | -2.31 | -1.64 | 0.643 | 0.872
3 | FECNQCGRDFTQKGNLLRHIKL [46F_47E_49N_50Q_52G_53R_54D_55F_67L_, Q9UKT9] | -3.19 | -3.55 | -3.13 | -3.35
4 | LHCPICGFCCTQKGNLLRHIKL [46L_47H_49P_50I_52G_53F_54C_55C_67L_, Q9UKT9] | 2.7 | 2.71 | 2.46 | 1.82
5 | LQCPICGFCCTQKGNLLRHIKL [46L_47Q_49P_50I_52G_53F_54C_55C_67L_, Q9UKT9] | 1.14 | 2.25 | 2.13 | 3.61
6 | LMCPICGFCCTQKGNLLRHIKL [46L_47M_49P_50I_52G_53F_54C_55C_67L_, Q9UKT9] | 0.471 | 1.34 | 2.61 | 2.08
7 | LCCPICGFCCTQKGNLLRHIKL [46L_47C_49P_50I_52G_53F_54C_55C_67L_, Q9UKT9] | 1.74 | 2.1 | 2.79 | 2.63
8 | LLCPICGFCCTQKGNLLRHIKL [46L_47L_49P_50I_52G_53F_54C_55C_67L_, Q9UKT9] | 0.766 | 0.49 | 1.44 | 1.92
9 | LNCPICGFCCTQKGNLLRHIKL [46L_47N_49P_50I_52G_53F_54C_55C_67L_, Q9UKT9] | 1.6 | 0.635 | 0.926 | 1.15
10 | LICPICGFCCTQKGNLLRHIKL [46L_47I_49P_50I_52G_53F_54C_55C_67L_, Q9UKT9] | 0.314 | 1.98 | 1.85 | 2.51
11 | LVCPICGFCCTQKGNLLRHIKL [46L_47V_49P_50I_52G_53F_54C_55C_67L_, Q9UKT9] | 1.02 | 2.52 | 2.24 | 2.97
12 | LDCPICGFCCTQKGNLLRHIKL [46L_47D_49P_50I_52G_53F_54C_55C_67L_, Q9UKT9] | 0.0932 | -0.387 | 0.637 | 1.33
13 | LYCPICGFCCTQKGNLLRHIKL [46L_47Y_49P_50I_52G_53F_54C_55C_67L_, Q9UKT9] | 3.56 | 3.56 | 2.91 | 1.99
14 | LFCPICGFCCTQKGNLLRHIKL [46L_47F_49P_50I_52G_53F_54C_55C_67L_, Q9UKT9] | 3.44 | 3.46 | 2.76 | 2.26
15 | LWCPICGFCCTQKGNLLRHIKL [46L_47W_49P_50I_52G_53F_54C_55C_67L_, Q9UKT9] | 3.2 | 3.49 | 2.92 | 2.17
16 | FVCNVCGARFTQKGNLLRHIKL [46F_47V_49N_50V_52G_53A_54R_55F_67L_, Q9UKT9] | -0.689 | 0.0526 | -0.518 | 0.565
17 | FDCEICGHAFTQKGNLLRHIKL [46F_47D_49E_50I_52G_53H_54A_55F_67L_, Q9UKT9] | -2.17 | -2.36 | -2.99 | -2.62
18 | FQCEICGHAFTQKGNLLRHIKL [46F_47Q_49E_50I_52G_53H_54A_55F_67L_, Q9UKT9] | -3.35 | -3.01 | -2.87 | -1.5
19 | FGCNQCGRAFTQKGNLLRHIKL [46F_47G_49N_50Q_52G_53R_54A_55F_67L_, Q9UKT9] | -2.18 | -2.21 | -2.02 | -1.91
20 | FSCEICGRSFTQKGNLLRHIKL [46F_47S_49E_50I_52G_53R_54S_55F_67L_, Q9UKT9] | -1.46 | -2.51 | -1.36 | -1.71
21 | FTCPICGHQFTQKGNLLRHIKL [46F_47T_49P_50I_52G_53H_54Q_55F_67L_, Q9UKT9] | 0.276 | 0.993 | 2.35 | 2.28
22 | FLCDQCGASFTQKGNLLRHIKL [46F_47L_49D_50Q_52G_53A_54S_55F_67L_, Q9UKT9] | -2 | -2.92 | -1.43 | -3.07
23 | FMCEICGRCFTQKGNLLRHIKL [46F_47M_49E_50I_52G_53R_54C_55F_67L_, Q9UKT9] | -2.91 | -2.9 | -1.29 | -1.79
24 | FTCDQCGAFFTQKGNLLRHIKL [46F_47T_49D_50Q_52G_53A_54F_55F_67L_, Q9UKT9] | -2.38 | -2.78 | -2.11 | -2.23
25 | FSCPICGAEFTQKGNLLRHIKL [46F_47S_49P_50I_52G_53A_54E_55F_67L_, Q9UKT9] | 1.92 | 1.11 | 1.41 | 1.11
26 | FNCNICGAEFTQKGNLLRHIKL [46F_47N_49N_50I_52G_53A_54E_55F_67L_, Q9UKT9] | -0.383 | -1.22 | -0.688 | -0.836
27 | FYCNICGAEFTQKGNLLRHIKL [46F_47Y_49N_50I_52G_53A_54E_55F_67L_, Q9UKT9] | 1.9 | 1.64 | 0.908 | -1.03
28 | FQCPICGAEFTQKGNLLRHIKL [46F_47Q_49P_50I_52G_53A_54E_55F_67L_, Q9UKT9] | 1.17 | 1.71 | 2.51 | 3.61
29 | FQCNICGAEFTQKGNLLRHIKL [46F_47Q_49N_50I_52G_53A_54E_55F_67L_, Q9UKT9] | -1.13 | 0.376 | 1.25 | 3.24
30 | FVCPICGAEFTQKGNLLRHIKL [46F_47V_49P_50I_52G_53A_54E_55F_67L_, Q9UKT9] | 0.162 | 2.31 | 1.62 | 2.6
